PubChem BioAssay (NCI)
Compounds without any hit were thinned out: in the full panel of roughly 83,000, 20% have a hit.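 Growth was measured after 48 h exposure to one concentration of compound in 96-well plates. Values under 10 count as active.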 Values without a mark were called inactive. Activity calls are given as the source filed them.

How the values were obtained:
Test in all cases: NCI-60 one-dose screen, 48 h (100 = growth as untreated, 0 = no growth, -100 = all killed)
Conditions in all cases: 10 µM unless noted
[1] = system: NCI-H23 lung
[2] = system: NCI-H322M lung
[3] = system: HOP-62 NSCLC
[4] = system: NCI-H460 lung
[5] = system: HOP-92 NSCLC
[6] = system: NCI-H522 lung
[7] = system: 786-0 renal
[8] = system: COLO 205 colon
[9] = system: DU-145 prostate
[10] = system: K-562 leukemia
[11] = system: MALME-3M melanoma
[12] = system: MDA-MB-231 breast
[13] = system: RXF 393 renal
[14] = system: SF-268 CNS
[15] = system: SF-295 CNS
[16] = system: SF-539 CNS
[17] = system: UACC-257 melanoma
[18] = system: M14 melanoma
[19] = system: HCT-15 colon
[20] = system: A549/ATCC NSCLC

SMILES	growth [1]	growth [2]	growth [3]	growth [4]	growth [5]	growth [6]	growth [7]	growth [8]	growth [9]	growth [10]	growth [11]	growth [12]	growth [13]	growth [14]	growth [15]	growth [16]	growth [17]	growth [18]	growth [19]	growth [20]
CC[C@]1(O)C[C@@H]2CN(CCc3c([nH]c4ccccc34)[C@@](C(=O)OC)(c3cc4c(cc3OC)N(C)[C@H]3[C@@](O)(C(=O)OC)[C@H](OC(=O)CCCBr)[C@]5(CC)C=CCN6CC[C@]43[C@@H]65)C2)C1	33.1%	38.7%	29.2%	5.85% (active)	-0.264% (active)	-27% (active)	10.4%	-53.2% (active)	5.82% (active)	8.93% (active)	39.4%	-16.5% (active)	34.2%	21.2%	8.8% (active)	-10.4% (active)	62%	-11% (active)	10.5%	
Cc1ccc(C2CC(c3ccc(Nc4nc(NCCO)nc(Nc5ccc(Cl)cc5)n4)cc3)=NN2c2cc(Cl)cc(Cl)c2)cc1 (configuration not stated)	92.5%	85%	82.8%	98.9%	101%	104%	102%		112%	99.9%	102%	91.3%	88.6%	79.7%	100%	92.4%	101%	121%	99.3%	94.2%
Brc1ccc(Oc2ccc(Nc3ncnc4onc(-c5ccccc5)c34)cc2)cc1	94.3%	110%	99.8%	103%	110%	97.8%	98.5%	112%	102%	92.4%	103%	98.3%	103%	96.7%	92.2%	96.2%	98%	98.3%	103%	
O=C(/C=C/c1ccc(F)cc1)c1ccc(Nc2nc(NCCO)nc(Nc3ccc(Cl)cc3)n2)cc1	89.1%	93.1%	80.8%	61.6%	87.8%	81.1%	69.8%		84.6%	45.4%	96.6%	71.9%	51.2%	71.9%	91%	74.4%	99.5%	83.3%	26.7%	51.1%
COc1cc(/C=C/C(=O)c2ccc(Cl)cc2)cc(CN2CCCCC2)c1O	92.6%	91.6%	94.7%	94.3%	75.5%	77.2%	91.6%		103%	70.4%	82.2%	83.2%	97.6%	91.1%	97.9%	92.1%	92.3%	91.4%	69.8%	94.6%
O=c1oc2ccc(Br)cc2c(=O)n1-c1ccc(Br)cc1F	-38.4% (active)	2.56% (active)	-4.63% (active)	1.55% (active)	-13.7% (active)	6.36% (active)	1.72% (active)		13.8%	8.3% (active)	-28.4% (active)	-27.2% (active)	-11.5% (active)	12%	-73.6% (active)	-3.2% (active)	-15.1% (active)	-12.4% (active)	2.53% (active)	13%
COC(=O)c1c2c(c(C)[n+]([O-])c1C)C(=O)C=C(NCc1ccccc1)C2=O	-50% (active)	-5.71% (active)	2.96% (active)	-13.1% (active)	-27.2% (active)	-26.1% (active)	4.63% (active)		-92.7% (active)	1.96% (active)	-96.9% (active)	-26% (active)	-25.3% (active)	-4.22% (active)	-84% (active)	-90.2% (active)	-89.6% (active)	-80.1% (active)	-68.5% (active)	-4.94% (active)
Nc1nc(-c2cnccn2)nn1-c1nc2ccccc2s1	95.2%	103%	95.4%	104%	106%	88.4%	102%	111%	106%	93.9%	104%	95.4%	110%	99.2%	103%	101%	99.1%	99.2%	103%	
